# Most compounds without a hit are left out; they make up all but 2.8% or so of the library.
# CF NFkB block – inhibitors of cystic fibrosis induced NF-kB; KKLEB NF-kB-GFP reporter, PAF-induced, GFP fluorescence overnight; inhibition, % at 5 µM; actives 0.86% (n = 360,000); AID 588850;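 active means at least 50% inhibition at 5 µM, scaled per plate between neutral and stimulator controls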;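 further: PAF is a Pseudomonas aeruginosa culture filtrate used as stimulus; plate controls were PAF-stimulated DMSO wells for no effect and unstimulated DMSO wells for full effect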
# Shn3 inh set2 – inhibitors of Schnurri-3 3'UTR reporter in osteoblasts; Clone20 osteoblast Shn3 3'UTR firefly luciferase, 24 h; inhibition, % at 12.5 µM; actives 0.52% (n = 360,000);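 active means mean inhibition of at least 75% with every replicate also reaching 75%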;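 further: 0% = median of neutral control wells and 100% = pilot-screen positive control compound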
# HIF-2a block – inhibitors of HIF-2a | actives 0.72% (n = 360,000) | 786-0 RCC cells HIF-2a reporter, luciferase luminescence, overnight | AID 624352 | inhibition, % at 18.8 µM;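 active means inhibition of the luminescence signal of 40% or more relative to plate controls, in a single-dose primary screen at 18.75 µM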
# KKLEB tox – CF airway cell cytotoxicity counter-screen; activity change (cytotoxicity), % at 5 µM; actives 0.36% (n = 360,000); AID 602141; KKLEB CF airway cells viability, ATPlite luminescence, overnight; active compounds read low; cells stimulated with P. aeruginosa culture filtrate;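 active means corrected activity change at or below -50% at 5 µM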
# Peg3 prom inh – reduces Peg3 promoter-driven luciferase expression in HeLa; HeLa PEG-Prom luciferase reporter, luminescence, overnight; inhibition, % at 20 µM; actives 1.7% (n = 360,000); AID 588405;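 active means inhibition of at least 50% at 20 µM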
# TRPM1 prom inh – MITF TRPM1 promoter inhibition in SK-MEL-5 cells; SK-MEL-5 TRPM1 promoter luciferase, 24 h; inhibition, % at 12.5 µM; actives 0.83% (n = 330,000);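 active means mean inhibition across replicates of 60% or more, whatever share of single replicates reaches that level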
# Numbers without * were called inactive; ? = inconclusive; . = not tested or not shown; ! = not confirmed by another sample.
SMILES,CF NFkB block,Shn3 inh set2,HIF-2a block,KKLEB tox,Peg3 prom inh,TRPM1 prom inh
CCOC(=O)CSc1nc(N)c(C#N)c(-c2ccc(OCC)cc2)c1C#N,15,-10,8,-2,12,2
OC(CNCCc1ccc(C(F)(F)F)cc1)COC(c1ccccc1)c1ccccc1 (stereo not drawn),14,32,4,-16,111*,5
COCCN(C(=O)Cc1cccs1)C(C(=O)NCc1ccc(OC)cc1)c1ccc(C)cc1 (stereo not drawn),1,-2,10,19,10,-11
O=C(N/N=C/c1cccc([N+](=O)[O-])c1)c1cc(-c2ccccc2)nc2ccccc12,4,5,8,-25,24,8
CN(C)CCC1(C2=CCCC2)CC/C(=C/c2ccc(Cl)cc2)C1=O (stereo not drawn),-11,9,-12,10,95*,-10
CCCN(CCC)c1nc(-c2ccccn2)nc2ccccc12,4,76,17,-22,52*,44
COc1ccc(NC(=O)CN(C)C(=O)/C=C/c2ccc(S(=O)(=O)N3CCCCCC3)cc2)cc1,26,7,14,-17,52*,6
CCC(C(=O)NNC(=O)c1cnccn1)c1ccccc1 (stereo not drawn),-3,-2,12,10,19,12
Cc1ccccc1OCCNc1cc(N2CC(C)NC(C)C2)ccc1[N+](=O)[O-] (stereo not drawn),16,-4,-16,-2,81*,-6
CC(C)(C)n1ncc2c(=O)n(Cc3cccc(Cn4cnc5c(cnn5C(C)(C)C)c4=O)c3F)cnc21,16,89*,20,2,15,8
COc1ccc(Nc2c3ccccc3nc3ccccc23)cc1,-73,68,33,-7,78*,49
C[C@]12C=CC(=O)C=C1CC[C@@H]1[C@@H]2[C@@H](O)C[C@@]2(C)[C@H]1CC[C@]2(O)C(=O)COC(=O)CCC(=O)NCCc1ccc(O)cc1,80*,-30,13,34,-23,.
C[C@]12C=CC(=O)C=C1CC[C@H]1[C@@H]3C[C@@H](O)[C@](O)(C(=O)CO)[C@@]3(C)C[C@H](O)[C@@]12F,77*,6,23,-16,-9,-12
O=[N+]([O-])c1ccc(C=CC=Cc2ccccc2)cc1,-47,-66,-241,11,-255,.
O=C(OCc1ccccc1)N(CCCCN(CCCNCc1ccccc1)C(=O)OCc1ccccc1)CCCNCc1ccccc1,68*,99*,89*,-90*,108*,97*
FC(F)(F)c1cc(CCN2CCNC[C@@H]2Cc2ccccc2)cc(C(F)(F)F)c1,25,40,-2,-11,102*,81*
O=[N+]([O-])c1c(NCCCO)cc(Sc2nc3ccccc3s2)c2nonc12,-20,90*,35,13,101*,70*
COc1ccc(-c2cc(C(=O)Nc3ccc(S(=O)(=O)Nc4onc(C)c4C)cc3)c3ccccc3n2)cc1,19,-3,-45,-8,-15,-9
CCCS(=O)(=O)c1c(S(=O)(=O)CCC)c2c(C)cccn2c1C(=O)N/N=C/c1cc(O)cc(O)c1,11,62,10,0,53*,58
Cc1cc(C)nc(NC(=O)/C=C/c2cccs2)c1,-9,-63,-322,-3,-246,-70
N/C(Cc1ccc(Cl)cc1)=N\OC(=O)c1ccc2ccccc2c1,17,-15,-1,9,105*,-13
CCOc1ccc(N2CC(C(=O)Nc3nnc(Cc4ccccc4)s3)CC2=O)cc1 (stereo not drawn),4,15,9,1,19,7
CCOC(=O)N=Nc1c(O)n(CC(=O)OC)c2ccccc12,1,-15,7,4,5,0
CCN1CCc2c(sc(NC(=O)c3cc4ccccc4cc3OC)c2C(N)=O)C1,-16,20,26,-17,110*,37
Nc1ccn(CC(=O)NCCNc2ccc([N+](=O)[O-])cn2)c(=O)n1,-6,-8,10,0,-4,4
SMILES,CF NFkB block,Shn3 inh set2,HIF-2a block,KKLEB tox,Peg3 prom inh,TRPM1 prom inh
C=C(C)c1nc(Oc2ccccc2)nc(Oc2ccccc2)n1,6,36,11,1,106*,?
CC1CCC(C(C)C)C(OC(=O)Cn2c(-c3ccccc3)[n+](C)c3ccccc32)C1 (stereo not drawn),55*!,86*!,-2,-54*!,65*,87*
CCN(CC)CCN(C)C1CCC(c2ccccc2)CC1 (stereo not drawn),2,-54,1,1,-3,0
CCCC1=Nc2cc(C(=O)NCCCOCC)ccc2Sc2ccccc21,48,17,12,-4,4,72*
CCn1c(NC(=O)Nc2ccccc2OC)nc2ccccc21,-4,-9,-11,2,-9,4
O=[N+]([O-])c1ccc(/C=N/Nc2ccnc3cc(Cl)ccc23)o1,-30,-5,-166,2,93*,?
COc1ccc(/C=N/n2cncn2)cc1Cn1nc(C)c([N+](=O)[O-])c1C,7,-17,26,-5,-5,2
c1ccc([C@H]2CNCCN2CCc2cccc3ccccc23)cc1,32,5,1,-14,86*,3
Cc1nc2c(ccc3nc(NC(=O)c4ccc5c(c4)OCCO5)sc32)s1,14,-49,-173,-53*,-5,-6
Cn1nnnc1SC1CC(=O)N(c2ccccc2)C1=O (stereo not drawn),1,-1,15,-9,14,-4
COc1ccccc1NS(=O)(=O)c1cc(NC(=O)c2ccc(Cl)nc2)ccc1Cl,-14,87*,20,15,50*,64*
COc1cccc(-c2nc(NC3CCCC3)c3ccccc3n2)c1O,-12,86*,-56,6,42,14
Cc1ccc(-n2nc3c(N4CCC(C(=O)NCCc5ccco5)CC4)nnc(C)c3c2C)cc1,4,14,17,-11,30,47
Cc1ccc(S(=O)(=O)C=CS(=O)(=O)c2ccc(C)cc2)cc1,96*,85,52*,-37,95*,.
CCCCC(CC)COC(=O)CCCCC(=O)OCC(CC)CCCC (stereo not drawn),4,-17,15,-14,3,4
CC(=O)Oc1c(I)cc(I)cc1C(=O)Nc1ccc(Cl)cc1,70*,4,-121,-39,20,-8
O=C(NCC1CCCN(Cc2ccc3c(c2)OCCO3)C1)c1ccc2c(c1)OCO2 (stereo not drawn),4,2,19,-10,0,4
Cc1ccccc1CN1CC2=C(CCN(Cc3ccccc3)C2=O)N2CCN=C12,14,81*,17,-4,26,.
CC(=O)c1ccc(OCC(=O)N(C2CCCCC2)C2CCS(=O)(=O)C2)cc1 (stereo not drawn),-5,-13,21,20,-6,-2
COc1ccccc1-c1cc2nc(C)c(CCC(=O)NC(C)CCc3ccco3)c(C)n2n1 (stereo not drawn),-11,18,17,-4,-11,-10
O=C(/C=C/Nc1ccc(F)cc1Br)c1ccccc1,4,-7,52*,-72*,39,58

# Screening results: PubChem BioAssay, several laboratories
